According to PubChem BioAssay (NCI):
About 83,000 compounds went through this panel and 20% of them were active in at least one assay; those are over-represented in the sample as a whole.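 Note: values are percent growth. 100 is the growth of untreated cells, values between 100 and 0 indicate rising inhibition; between -100 and 0 indicates cell death.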 Calls of active or inactive are those of the source. Rule for the calls: active = growth percent below 10; inactive = the rest.

Key:
Assay in all cases: NCI-60 one-dose screen, 48 h (100 = growth as untreated, 0 = no growth, -100 = all killed)
Settings in all cases: 10 µM unless noted
HCT-15 colon = system: HCT-15 colon
HT29 colon = system: HT29 colon
SNB-75 CNS = system: SNB-75 CNS
SNB-19 CNS = system: SNB-19 CNS
U251 CNS = system: U251 CNS
PC-3 prostate = system: PC-3 prostate
UACC-62 melanoma = system: UACC-62 melanoma
LOX IMVI melanoma = system: LOX IMVI melanoma
SK-MEL-28 melanoma = system: SK-MEL-28 melanoma

Measured: growth

O=C(COc1ccc(-c2nc3cc(Cl)c(Cl)cc3[nH]2)cc1)N=Nc1c(O)[nH]c2ccccc12
active: HT29 colon 4.49% | SNB-75 CNS -73.8% | SNB-19 CNS -35.9% | U251 CNS -86.3% | PC-3 prostate -50.6% | UACC-62 melanoma 1.75% | LOX IMVI melanoma 6.14% | SK-MEL-28 melanoma -49.1%
inactive: HCT-15 colon 79.4%

O=C(O)c1c(=O)cccc2ssc12
active: HCT-15 colon 4.16% | HT29 colon -48.6% | SNB-19 CNS -74.4% | U251 CNS -91.9% | PC-3 prostate -19.3% | LOX IMVI melanoma 1.04%
inactive: SNB-75 CNS 26.9% | UACC-62 melanoma 14.3% | SK-MEL-28 melanoma 10.8%

CC(C)(CCCN=C(N)Nc1ccc(Cl)cc1)c1ccc(F)cc1
inactive: HCT-15 colon 67.1% | HT29 colon 12.7% | SNB-75 CNS 60.7% | SNB-19 CNS 67.4% | U251 CNS 65.5% | PC-3 prostate 52.9% | LOX IMVI melanoma 57.8%

COc1cc(Nc2cc(C)nc(N3CCN(c4ccnc5cc(Cl)ccc45)CC3)n2)cc(OC)c1
active: HCT-15 colon 5.63% | HT29 colon 3.4% | SNB-75 CNS 8.38% | U251 CNS 9.56% | UACC-62 melanoma -2.21%
inactive: SNB-19 CNS 27.5% | PC-3 prostate 22.8% | SK-MEL-28 melanoma 44.5%
